Values joined by “and” are separate entries in the source; they are usually repeats but may differ in a detail not shown here. Equal entries are not always repeated. Results filed as inconclusive are left out. For some assays here: Entries with a potency or affinity are not part of this list. Active and inactive are the calls of the source. Unless noted, how the calls were made is not given here. Numbered stars: 1 amine (or outer) side, 2 acyl side, 3 side chain; on linkers, the order of the positions; unused ones are H or OH. Bridge positions count the residues as written; N and C are the ends. Square brackets hold non-standard residues; d marks the D form. Peptide text beside a SMILES is read from it. I, II: the chains in the order shown. Actinocin(9to1) = Cc1c2oc3c(C)ccc(C(=O)[*:1])c3nc-2c(C(=O)[*:2])c(N)c1=O; NMeV = CN[CH](C(=O)O)C(C)C; Sar = CNCC(=O)O

As a reminder, the inhibition is the drop in the measured response relative to a control, in per cent. As a reminder, the AC50 is the concentration giving half of the maximal activity seen. In general, remaining activity refers to the signal under treatment as a percentage of the control signal.

Assay [1] can be described thus: blockers of polyQ-driven CASP3 activation – cell-based (AID 1583). The following applies: polyglutamine-induced caspase-3 activation, cell assay; stronger effect = higher value;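 tested at 10 µM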.
The nature of assay [2]: yeast 75Q aggregation reduction – 75Q-TubU reporter (AID 1593). The following applies: Yeast 75Q polyglutamine aggregation reporter.
A short description of assay [3]: restoration of touch response, mutant HTT neurons – whole organism, C. elegans mechanosensory neurons, N-terminal huntingtin (AID 1599). As to conditions: C. elegans polyQ-huntingtin mechanosensory neurons, stronger effect = higher value.
A short description of assay [4]: blockers of cytochrome c efflux from mitochondria – biochemical, purified mitochondria (AID 1603).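 Further: mouse liver mitochondria challenged with calcium chloride; signal normalized to the plate average as 100%.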 As to conditions: stronger effect = lower value.
A short description of assay [5]: compounds altering circadian rhythm period length – cell-based, LOPAC library, luminescence reporter (AID 2774).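 Further: values are relative to mean of DMSO wells on each plate.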 The following applies: circadian reporter cells, at 7 µM, actives lie on both sides.
Assay [6] concerns Hepatitis C virus NS3 helicase. Description: blockers of NS3h binding to ssDNA – biochemical, fluorescence polarization, LOPAC1280 library, primary screen (AID 687035; in the data active means inhibition above about 37%). The following applies: Purified HCV NS3 helicase, Cy5-dT15 ssDNA binding fluorescence polarization; stronger effect = higher value; concentration not given here.
A short description of assay [7]: compounds altering Cy5-DNA-NS3h complex signal – biochemical, LOPAC1280, artefact control for HCV NS3 helicase inhibitor project (AID 687037). As to conditions: Cy5-DNA-NS3h complex fluorescence interference counterscreen.
A short description of assay [8]: blockers of cellular phospholipid synthesis – cell-based, LOPAC library, screen 4, primary screen (AID 1347384). As to conditions: animal cells, phospholipid biosynthesis inhibition screen; at 10 µM.
Assay [9] addresses ATP-dependent translocase ABCB1 (Homo sapiens) (UniProt P08183). Briefly: P-glycoprotein substrate transport blockade – cell-based (AID 377; in the data active means fluorescence slope change above about 50%). As to conditions: MDR1-expressing cells, fluorescent substrate accumulation slope; stronger effect = higher value; concentration not given here.
A short description of assay [10]: compounds altering viability of human ES cells (AID 493140).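 Further: cells exposed to compounds for four days before counting.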 As to conditions: human embryonic stem cell survival screen; stronger effect = higher value.
Assay [11] concerns the target NAD(+) hydrolase SARM1 (Homo sapiens) (UniProt Q6SZW1). Description: blocking NAD cleavage by SARM1 SAM-TIR – cell lysate, NAD-Glo luminescence (AID 1508614;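 active means compound whose remaining NAD level is above about 45 nM, limit read from the data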). The following applies: SAM-TIR HEK293T lysate NADase, at 1 µM, stronger effect = higher value.
A short description of assay [12]: viability loss in pontine glioma line – cell-based, SU-DIPG-XIII, MIPE4.0, CellTiter-Glo, qHTS, dose response (AID 1347061; cut-off not given, nearly all actives have AC50 up to about 37 µM;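 further: cells exposed to compound for 48 hours before readout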). The following applies: CellTiter-Glo ATP luminescence. (In ATP-based viability assays light output follows the ATP content of the culture.)
Assay [13] in a line: viability loss in pontine glioma line – cell-based, JHH-DIPG-1, MIPE4.0, CellTiter-Glo, qHTS, dose response (AID 1347062; cut-off not given, nearly all actives have AC50 up to about 27 µM;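 on AC50: cells exposed to compound for two days before readout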). As to conditions: JHH-DIPG-1 viability, CellTiter-Glo ATP luminescence.
A short description of assay [14]: viability loss in pontine glioma line – cell-based, SU-DIPG-IV, MIPE4.0, CellTiter-Glo, qHTS, dose response (AID 1347063; cut-off not given, nearly all actives have AC50 up to about 30 µM;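 further: compound exposure lasted 48 hours before the viability readout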). As to conditions: CellTiter-Glo ATP luminescence.
The nature of assay [15]: viability loss in pontine glioma line – cell-based, SU-DIPG-XIII, MIPE5.0, CellTiter-Glo, qHTS, dose response (AID 1347064; cut-off not given, nearly all actives have AC50 up to about 23 µM;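 on AC50: cells exposed to compound for 48 hours before the viability read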). As to conditions: CellTiter-Glo ATP luminescence.
A short description of assay [16]: growth inhibition of DIPG cells – cell-based, MIPE4.0 library, CellTiter-Glo luminescence, qHTS (AID 1347066; cut-off not given, nearly all actives have AC50 up to about 30 µM;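 further: cells exposed to compound for 48 hours before readout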). The following applies: SU-DIPG-VI viability, CellTiter-Glo ATP luminescence.
Assay [17] concerns Aerobactin synthetase IucA (Klebsiella pneumoniae). Description: inhibition of K. pneumoniae IucA enzyme – biochemical, Tocris library, absorbance (AID 1345561).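 Further: 100% = enzyme without compound and 0% = no enzyme.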 As to conditions: purified IucA enzyme assay, absorbance (OD) read-out; stronger effect = lower value;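 tested at 8 µM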.
The nature of assay [18]: drug combination toxicity in non-malignant astrocytes – cell-based, BGB or cisplatin IC20 combos, cytotoxicity control for chromothriptic childhood tumor combination screen (AID 1671460; in the data active means inhibition above about 80%;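 further: cells exposed to compounds for 96 hours before viability readout; 0% = vehicle and 100% = killing control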). The following applies: Human astrocytes, viability inhibition, drug combinations, at 0.5 µM, stronger effect = higher value.

Sequence of ATP-dependent translocase ABCB1 (Homo sapiens) (P08183 whole entry, looked up): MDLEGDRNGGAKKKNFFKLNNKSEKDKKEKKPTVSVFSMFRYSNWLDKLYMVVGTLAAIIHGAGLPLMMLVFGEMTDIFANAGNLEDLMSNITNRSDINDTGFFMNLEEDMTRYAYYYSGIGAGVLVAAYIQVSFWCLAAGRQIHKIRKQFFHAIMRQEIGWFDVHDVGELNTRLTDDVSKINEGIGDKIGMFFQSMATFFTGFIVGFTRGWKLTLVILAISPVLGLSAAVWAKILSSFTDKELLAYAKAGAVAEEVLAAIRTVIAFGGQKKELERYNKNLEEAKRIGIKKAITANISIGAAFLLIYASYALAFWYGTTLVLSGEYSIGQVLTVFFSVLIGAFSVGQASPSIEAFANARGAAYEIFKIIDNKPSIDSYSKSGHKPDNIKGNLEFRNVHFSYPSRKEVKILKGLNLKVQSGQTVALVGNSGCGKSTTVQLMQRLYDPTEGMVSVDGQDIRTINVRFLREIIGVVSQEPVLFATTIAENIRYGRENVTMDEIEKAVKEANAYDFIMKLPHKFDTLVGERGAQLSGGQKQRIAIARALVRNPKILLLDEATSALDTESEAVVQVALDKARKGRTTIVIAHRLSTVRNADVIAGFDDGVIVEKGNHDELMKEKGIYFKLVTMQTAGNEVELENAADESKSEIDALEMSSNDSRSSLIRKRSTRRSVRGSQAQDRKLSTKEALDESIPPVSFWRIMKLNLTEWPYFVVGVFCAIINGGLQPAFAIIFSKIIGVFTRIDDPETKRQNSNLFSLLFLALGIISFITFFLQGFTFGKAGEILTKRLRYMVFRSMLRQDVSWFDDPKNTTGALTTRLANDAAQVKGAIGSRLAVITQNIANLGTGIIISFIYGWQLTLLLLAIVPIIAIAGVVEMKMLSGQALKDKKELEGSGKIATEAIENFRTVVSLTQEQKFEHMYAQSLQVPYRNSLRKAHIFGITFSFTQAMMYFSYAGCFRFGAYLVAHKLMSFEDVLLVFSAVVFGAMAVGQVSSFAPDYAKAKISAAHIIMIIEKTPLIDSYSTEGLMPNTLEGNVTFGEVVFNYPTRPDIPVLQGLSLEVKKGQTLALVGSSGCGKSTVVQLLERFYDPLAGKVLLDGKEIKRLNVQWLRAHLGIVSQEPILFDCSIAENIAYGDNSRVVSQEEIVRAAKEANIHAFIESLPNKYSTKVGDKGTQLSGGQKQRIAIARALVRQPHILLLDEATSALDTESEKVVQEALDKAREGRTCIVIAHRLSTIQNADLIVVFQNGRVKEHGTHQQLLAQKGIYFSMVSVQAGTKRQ
Sequence of NAD(+) hydrolase SARM1 (Homo sapiens) (Q6SZW1 whole entry, looked up): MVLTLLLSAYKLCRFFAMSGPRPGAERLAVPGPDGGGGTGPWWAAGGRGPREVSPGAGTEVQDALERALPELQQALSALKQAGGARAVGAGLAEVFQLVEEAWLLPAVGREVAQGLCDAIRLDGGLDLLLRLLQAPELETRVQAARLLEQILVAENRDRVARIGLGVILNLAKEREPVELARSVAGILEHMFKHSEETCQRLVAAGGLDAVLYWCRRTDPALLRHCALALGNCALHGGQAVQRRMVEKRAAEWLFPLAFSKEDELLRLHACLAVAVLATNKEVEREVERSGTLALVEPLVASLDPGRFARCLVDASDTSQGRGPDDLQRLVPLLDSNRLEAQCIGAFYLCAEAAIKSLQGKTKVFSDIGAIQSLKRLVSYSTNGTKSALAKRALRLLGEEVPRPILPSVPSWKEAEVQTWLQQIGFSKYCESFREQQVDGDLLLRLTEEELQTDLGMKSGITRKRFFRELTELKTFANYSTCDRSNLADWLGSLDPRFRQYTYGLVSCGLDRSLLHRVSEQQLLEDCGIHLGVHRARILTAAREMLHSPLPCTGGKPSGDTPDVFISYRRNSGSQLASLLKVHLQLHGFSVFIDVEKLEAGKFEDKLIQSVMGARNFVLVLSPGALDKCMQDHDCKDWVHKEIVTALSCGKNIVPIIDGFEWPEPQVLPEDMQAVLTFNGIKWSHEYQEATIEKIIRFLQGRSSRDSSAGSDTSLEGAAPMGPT

On to `CN1C2CCC1CC(OC(c1ccccc1)c1ccccc1)C2` (stereo not drawn), for which the inhibition was -6.22% in assay [1] and -5% (inactive) in assay [6]. The score in assay [2] was determined as 1.2. Also, the rescue above control in assay [3] is -5.92. For the same compound, the cytochrome c release ratio in assay [4] is 1. Moreover, the period change in assay [5] is 0.035 h (inactive). Further, the fluorescence ratio (interference) in assay [7] is 1 (inactive). For the same compound, in assay [8], the outcome was inactive.

As to `CC(C(O)c1ccc(O)cc1)N1CCC(Cc2ccccc2)CC1` (stereo not drawn), the fluorescence slope change in assay [9] was 23.8% (inactive). Also, in assay [5], the period change was 0.3 h (inactive). The survival in assay [10] was 3.25 (inactive). In [6], the inhibition is -4% (inactive). Further, the fluorescence ratio (interference) in assay [7] was 0.9 (inactive). In [8], the outcome was inactive.

For the compound `O=C(O)COCCN1CCN([C@H](c2ccccc2)c2ccc(Cl)cc2)CC1`, the remaining NAD in assay [11] is 10 nM (inactive).

For `CN(C)[C@@H]1C(=O)C(C(=O)NCN2CCCC2)=C(O)[C@@]2(O)C(=O)C3=C(O)c4c(O)cccc4[C@@](C)(O)C3CC12` (stereo partly drawn), the fluorescence slope change in assay [9] is 66.4% (active). Also, the survival in assay [10] is 2.5 (inactive).

Consider `Cc1c2oc3c(C)ccc(C(=O)NC4C(=O)NC(C(C)C)C(=O)N5CCCC5C(=O)N(C)CC(=O)N(C)C(C(C)C)C(=O)OC4C)c3nc-2c(C(=O)NC2C(=O)NC(C(C)C)C(=O)N3CCCC3C(=O)N(C)CC(=O)N(C)C(C(C)C)C(=O)OC2C)c(N)c1=O` (stereo not drawn) (I: TVP[Sar][NMeV] / II: TVP[Sar][NMeV]; ester I:1-I:C, II:1-II:C; linker I:N-II:N via Actinocin(9to1); configuration not given here), for which the outcome in assay [12], in [13], in assay [14] and in [16] was inactive. Besides, the concentration at half-maximal activity (AC50) in assay [15] is 3.62 nM (active).

In the case of `C=C1/C(=C\C=C2/CCC[C@]3(C)[C@@H]([C@H](C)/C=C/[C@@H](O)C4CC4)CC[C@@H]23)C[C@@H](O)C[C@@H]1O`, the remaining activity in [17] was 98% (inactive).

On to `CCCc1nc(C(C)(C)O)c(C(=O)O)n1Cc1ccc(-c2ccccc2-c2nn[nH]n2)cc1`, for which the compound was classed as inactive in assay [13], in [14], in [15] and in assay [16]. Moreover, the remaining NAD in [11] was 10 nM (inactive).

As to `CCN(CC)C(=O)[C@]1(c2ccccc2)C[C@@H]1CN`, the remaining NAD in [11] is 10 nM (inactive).

Regarding `O=c1[nH]c2ccccc2c2ccccc12`, the period change in [5] is 0.13 h (inactive). For the same compound, in assay [6], the inhibition is -3% (inactive). Besides, the fluorescence ratio (interference) in assay [7] is 1 (inactive). Further, in assay [8], the compound was called inactive.

For `O=c1[nH]c(=O)n(C2CC(O)C(CO)O2)cc1F` (stereo not drawn), the inhibition is 17.4% (inactive) and 30.8% (inactive) in assay [18]; 14.4% and 24.7% in [18] (measured here: combo with BGB IC20); 5.72% and 15.6% in [18] (measured here: combo with cisplatin IC20).

In the case of `C=C1/C(=C\C=C2/CCC[C@]3(C)[C@@H]([C@H](C)CCCC(C)(C)O)CC[C@@H]23)C[C@@H](O)C[C@@H]1O`, in assay [10], the survival is 89.6 (inactive). Also, the AC50 in assay [13] was 2350 nM (active); in assay [14] it was 3320 nM (active); in [16], 16600 nM (active). In [15], the compound was called inactive.

Take `CCC[C@@H]1C[C@@H](C(=O)N[C@H]([C@@H](C)O)[C@H]2O[C@H](SC)[C@H](O)[C@@H](O)C2O)N(C)C1` (stereo partly drawn): the fluorescence slope change in [9] is 65% (active).

With `CO[C@H]1/C=C/O[C@@]2(C)Oc3c(C)c(O)c4c(O)c(c5c(c4c3C2=O)NC2(CCN(CC(C)C)CC2)N=5)=NC(=O)/C(C)=C\C=C\[C@H](C)[C@H](O)[C@@H](C)[C@@H](O)[C@@H](C)[C@H](OC(C)=O)[C@@H]1C`, in [10], the survival was 5.5 (inactive).

For `c1ccc(-c2ccccn2)nc1`, in [5], the period change is -0.19 h (inactive). Also, the inhibition in assay [6] was -3% (inactive). Also, the fluorescence ratio (interference) in assay [7] was 1 (inactive). In addition, the result in assay [8] was inactive.

Take `O=C(OC1C[C@@H]2CC3C[C@H](C1)N2CC3=O)c1c[nH]c2ccccc12` (stereo partly drawn): the outcome in assay [8] was inactive.

On to `CN(C)CC/C=C1/c2ccccc2COc2ccccc21`, for which the inhibition in assay [1] is -9.13%. For the same compound, the score in [2] was found to be 1.4. In addition, the rescue above control in [3] stood at 2.19. Besides, the cytochrome c release ratio in assay [4] was determined as 0.69. In addition, in assay [17], the remaining activity was 123% (inactive).
